# The full ranking holds about 33,000 sequences; the median of “E-score (-0.5 to 0.5)” is about -0.041, and the highest 2% start at about 0.37. Shown is part of a subset that was picked to be rich in the highest values.
# Molecular target: T1, Ecm22 (UniProt Q05958)
# T1 sequence: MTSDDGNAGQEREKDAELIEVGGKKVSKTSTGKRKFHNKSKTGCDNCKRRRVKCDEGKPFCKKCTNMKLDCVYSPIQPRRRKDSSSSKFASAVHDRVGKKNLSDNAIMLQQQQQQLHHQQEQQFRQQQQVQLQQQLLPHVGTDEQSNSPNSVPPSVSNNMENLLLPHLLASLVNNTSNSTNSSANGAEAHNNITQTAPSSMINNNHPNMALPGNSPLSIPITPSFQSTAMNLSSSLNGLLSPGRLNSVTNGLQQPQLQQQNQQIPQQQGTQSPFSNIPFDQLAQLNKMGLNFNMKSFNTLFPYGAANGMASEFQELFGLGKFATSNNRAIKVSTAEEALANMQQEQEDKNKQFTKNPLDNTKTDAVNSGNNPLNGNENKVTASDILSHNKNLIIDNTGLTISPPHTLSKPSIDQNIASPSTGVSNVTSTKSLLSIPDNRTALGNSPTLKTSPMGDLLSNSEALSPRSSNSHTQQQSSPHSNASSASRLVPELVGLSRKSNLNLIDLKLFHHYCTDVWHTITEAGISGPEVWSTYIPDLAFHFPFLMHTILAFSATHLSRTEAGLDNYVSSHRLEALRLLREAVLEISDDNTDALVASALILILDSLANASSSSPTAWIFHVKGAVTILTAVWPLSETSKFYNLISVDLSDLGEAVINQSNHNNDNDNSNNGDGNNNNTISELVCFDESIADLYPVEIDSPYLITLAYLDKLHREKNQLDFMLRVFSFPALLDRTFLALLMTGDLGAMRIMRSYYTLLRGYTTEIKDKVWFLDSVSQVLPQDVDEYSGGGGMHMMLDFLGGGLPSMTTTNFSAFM
# Assay: PBM E-score (8-mer binding enrichment) (E-score (-0.5 to 0.5)); higher = stronger / more preferred TF binding
# Conditions: protein concentration: 200 nM; construct: GST-full length
# In short: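 PURExpress in vitro transcription/translation supplied GST-tagged yeast transcription factors, either full-length or DNA-binding domain. Applied at about 100-200 nM to universal all-10-mer Agilent arrays double-stranded by primer extension, the bound protein was detected with fluorescent anti-GST. E-scores, modified Wilcoxon-Mann-Whitney statistics, were given by the Universal PBM Analysis Suite to ungapped eight-base words pooled with their reverse complements after masliner normalisation.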
row,Sequence,PBM E-score
1,ATGATACC,0.146
2,ATATCAAG,0.0598
3,CGCACGAA,0.175
4,AGCCTGCG,-0.17
5,GCACGAGA,0.127
6,GAGAGCGC,-0.0803
7,AGACGACG,0.23
8,CAAGGGTA,-0.0852
9,GAGTCGGA,0.0868
10,GCGTCGTA,0.471
11,AACGGTAA,0.267
12,AAGCCCAG,-0.109
13,ATACGACC,0.473
14,AGCGTATA,0.366
15,CAACGAGA,0.378
16,AAAACGAA,0.277
17,AATCTCGA,0.0888
18,CTTTGGCA,-0.144
19,AAACCACT,-0.153
20,CTCACGAA,0.128
21,GAGTCTAA,-0.115
22,TCCAGGGA,-0.173
23,AACCCGAG,0.267
24,GAACTCCC,0.178
25,CCCTCCAG,-0.206

row,Sequence,PBM E-score
1,ACAGAAGC,-0.0614
2,AGGACCAA,-0.168
3,ATACGGTC,0.383
4,ACGAGGGA,0.41
5,AAGTTTGT,-0.176
6,CCTAGCAG,-0.263
7,CAATACGG,0.0307
8,GGTACCCA,-0.145
9,CCGCGCTA,0.0135
10,ACCCTACG,-0.142
11,AACGATTG,0.384
12,GGAAAATA,0.0993
13,ATCTGTAG,-0.116
14,CCGGTGGC,-0.135
15,AAACTGTG,-0.214
16,CCGCGTAC,0.231
17,ACTCATGC,-0.0706
18,TACGACGA,0.469
19,ACGAGGAT,0.387
20,ACACGAAC,0.237
21,ACACGACC,0.186
22,AACATCGT,0.264
23,CGTATGAC,0.407
24,GTAACGAA,0.306
25,AGTCGTAG,0.304

row,Sequence,PBM E-score
1,CGCAGAAG,0.00639
2,CTAGGAAA,-0.209
3,CGTGTGCA,-0.0516
4,GCAGAGAC,-0.357
5,TAGAGCCA,-0.288
6,ACCGAAGG,0.107
7,GGTTCGTA,0.443
8,AGAACCCC,-0.179
9,ACACGGTC,-0.0081
10,ACTAAACA,-0.273
11,ACTTTAGG,-0.0481
12,ACCCGAAA,0.14
13,AGATCGTC,-0.0821
14,CGGCCTCC,-0.0189
15,CAACAACG,0.209
16,ATACGGAC,0.362
17,ATCCCACA,-0.176
18,CATTTACC,-0.0682
19,GCTACGAA,0.429
20,ACGGAGGA,0.151
21,AGAGAAGC,-0.0688
22,GGGAACGA,0.492
23,ATGCACCA,-0.108
24,GCGGTTAA,-0.0219
25,CCAAGGGA,-0.0775

row,Sequence,PBM E-score
1,AAAACGAT,0.257
2,GCATGCCA,0.0106
3,CAGTTTAG,-0.0933
4,AATCGTGC,0.221
5,CGTTTAGC,0.464
6,GCGTTCCC,0.104
7,ACGAGCTG,0.411
8,AATTCAGT,-0.189
9,AAGCCGTC,-0.0956
10,ATCAGGTC,0.113
11,GCCTCTAC,-0.123
12,GAACCCGC,0.0274
13,ATCGAATA,0.138
14,AGTTCCGC,0.09
15,ATTAACGA,0.402
16,CGTACGAG,0.473
17,CCTCGTTA,0.402
18,GTTTCGGA,0.215
19,TGCGCAAA,-0.077
20,ATGTATAA,0.0604
21,GTCTCGTA,0.461
22,AAGAACCC,-0.0304
23,ACGACTCT,0.308
24,CTACGAGA,0.385
25,CCCTCAAA,-0.157

row,Sequence,PBM E-score
1,ACGAGTTG,0.371
2,CCGACCGA,0.203
3,CTCGTATC,0.478
4,CCCGGCAC,-0.159
5,GAGAACGA,0.422
6,AATAACAA,-0.0956
7,ACGATCGG,0.274
8,CGCCCGAA,0.0388
9,CGTCTAAC,-0.0542
10,TGTACACA,0.0209
11,ACGTACCA,0.306
12,ATGGACTG,-0.151
13,AAGGAACT,-0.0399
14,AGTATATG,-0.0215
15,ACGTACAG,0.186
16,CAGGACCG,-0.0291
17,AACGAGTC,0.419
18,AGTCGTAA,0.395
19,ATCTCCTC,-0.0702
20,AGGGTTAA,-0.0692
21,AGGGTACG,0.411
22,GCATCGAA,0.0551
23,CGAGCACA,0.225
24,CTCTCGTC,0.0625
25,AGACGACC,0.0158

row,Sequence,PBM E-score
1,CAATACGA,0.403
2,GAAATTGC,0.0049
3,AGACGAAG,0.0703
4,CTGAACCC,0.0346
5,CGTATACA,0.46
6,ATTTCGTG,0.0706
7,CACGAGGG,0.189
8,AATACGAG,0.457
9,AGCCAATG,-0.141
10,TCACGACA,0.00255
11,GCTACGGA,0.232
12,ACGTCGTG,0.117
13,GACGACAA,0.155
14,ATTATACG,0.476
15,AGTATACT,0.102
16,CTGCACAA,-0.214
17,GACGGAGC,-0.0469
18,CTTCGGCC,-0.151
19,GCAAATGA,0.0372
20,CTGCACTC,-0.104
21,GACCGTAC,0.362
22,CTGTACGC,0.314
23,AGTTCCGA,0.226
24,AATCCATT,0.0189
25,CCAAGGCA,-0.0888

row,Sequence,PBM E-score
1,TGTATAAA,0.172
2,AGCGACAT,0.214
3,AAGTAGCA,-0.137
4,AACGAAAT,0.4
5,CTTTCTCA,0.00463
6,ACTGTACC,-0.0754
7,CTGTACGA,0.48
8,AGCGAGGA,0.265
9,CGCATACA,0.111
10,CCGACGGC,0.129
11,CCGAGGCG,0.0444
12,CACGACAC,0.147
13,ACGTAGTC,-0.158
14,GCGTTGAA,0.218
15,CCCCGTAA,0.211
16,ATACGGTA,0.383
17,AGTACCGA,0.0799
18,GCACGGTA,-0.0289
19,TATGATGA,0.00697

# — the supplement of paper PMC3334620
